Results: PubChem BioAssay AID1159580 (chemical genetic matrix, 2015)
The whole screen tested about 5,500 compounds, of which about 2,000 (36%) were called active. Inconclusive results (about 18%) are left out. No stated cut-off is given here; in the data, active means normalized growth mostly below about 0.91 (no sharp cut-off); inconclusive means no clear call, values can overlap the other calls; inactive means mostly above about 0.92. Some of the results follow.

Assay: chemical genetic growth profiling, strain panel (AID 1159580);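 further: tested at 20 µM; growth read once vehicle control cultures reached saturation at 30 °C; 1 = growth at the plate median or of vehicle wells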
Conditions: growth OD

Measured: normalized growth

CC(=O)Oc1cc(-c2coc3cc(OC(C)=O)c(OC(C)=O)c(OC(C)=O)c3c2=O)cc(OC(C)=O)c1OC(C)=O
active: S. cerevisiae deletion strains, locus YKL190W, strain CNB1, stronger effect = lower value 0.888 | S. cerevisiae deletion strains, locus YLR039C, strain RIC1, stronger effect = lower value 0.635 | S. cerevisiae deletion strains, locus YLR058C, strain SHM2, stronger effect = lower value 0.272 | S. cerevisiae deletion strains, locus YLR342W, strain FKS1 (second series), stronger effect = lower value 0.659 | S. cerevisiae deletion strains, locus YLR342W, strain FKS1, stronger effect = lower value 0.904 | S. cerevisiae deletion strains, locus YLR357W, strain rsc2, stronger effect = lower value 0.77 | S. cerevisiae deletion strains, locus YLR370C, strain arc18, stronger effect = lower value 0.909 | S. cerevisiae deletion strains, locus YLR371W, strain rom2, stronger effect = lower value 0.801 | S. cerevisiae deletion strains, locus YLR418C, strain cdc73, stronger effect = lower value 0.782 | S. cerevisiae deletion strains, locus YML016C, strain PPZ1, stronger effect = lower value 0.71 | S. cerevisiae deletion strains, locus YML032C, strain rad52, stronger effect = lower value 0.83 | S. cerevisiae deletion strains, locus YML120C, strain ndi1, stronger effect = lower value 0.898 | S. cerevisiae deletion strains, locus YMR058W, strain fet3, stronger effect = lower value 0.698 | S. cerevisiae deletion strains, locus YMR231W, strain pep5, stronger effect = lower value 0.924 | S. cerevisiae deletion strains, locus YMR263W, strain SAP30, stronger effect = lower value 0.734 | S. cerevisiae deletion strains, locus YNL067W, strain RPL9B, stronger effect = lower value 0.848 | S. cerevisiae deletion strains, locus YNL209W, strain ssb2, stronger effect = lower value 0.785 | S. cerevisiae deletion strains, locus YNL233W, strain BNI4, stronger effect = lower value 0.824 | S. cerevisiae deletion strains, locus YNL322C, strain KRE1, stronger effect = lower value 0.767 | S. cerevisiae deletion strains, locus YNR052C, strain pop2, stronger effect = lower value 0.658 | S. cerevisiae deletion strains, locus YOL147C, strain pex11, stronger effect = lower value 0.694 | S. cerevisiae deletion strains, locus YOR001W, strain rrp6, stronger effect = lower value 0.859 | S. cerevisiae deletion strains, locus YOR061W, strain CKA2, stronger effect = lower value 0.887 | S. cerevisiae deletion strains, locus YOR069W, strain VPS5, stronger effect = lower value 0.904 | S. cerevisiae deletion strains, locus YOR080W, strain dia2, stronger effect = lower value 0.899 | S. cerevisiae deletion strains, locus YOR106W, strain vam3, stronger effect = lower value 0.778 | S. cerevisiae deletion strains, locus YOR144C, strain elg1, stronger effect = lower value 0.797 | S. cerevisiae deletion strains, locus YOR270C, strain vph1, stronger effect = lower value 0.564 | S. cerevisiae deletion strains, locus YOR290C, strain snf2, stronger effect = lower value 0.322 | S. cerevisiae deletion strains, locus YPL051W, strain arl3, stronger effect = lower value 0.847 | S. cerevisiae deletion strains, locus YPL055C, strain LGE1, stronger effect = lower value 0.751 | S. cerevisiae deletion strains, locus YPL078C, strain atp4, stronger effect = lower value 0.772 | S. cerevisiae deletion strains, strain wtn01, stronger effect = lower value 0.882 | S. cerevisiae strains, strain wild type, stronger effect = lower value 0.75
inactive: S. cerevisiae deletion strains, locus YKL009W, strain mrt4, stronger effect = lower value 1.05 | S. cerevisiae deletion strains, locus YKL068W, stronger effect = lower value 1.01 | S. cerevisiae deletion strains, locus YKL085W, strain MDH1 (second series), stronger effect = lower value 1.01 | S. cerevisiae deletion strains, locus YKL085W, strain MDH1, stronger effect = lower value 1.01 | S. cerevisiae deletion strains, locus YKL160W, strain elf1, stronger effect = lower value 0.926 | S. cerevisiae deletion strains, locus YKR001C, strain vps1, stronger effect = lower value 0.962 | S. cerevisiae deletion strains, locus YKR026C, strain gcn3, stronger effect = lower value 0.979 | S. cerevisiae deletion strains, locus YKR091W, strain srl3, stronger effect = lower value 0.985 | S. cerevisiae deletion strains, locus YLL001W, strain dnm1, stronger effect = lower value 0.918 | S. cerevisiae deletion strains, locus YLL026W, stronger effect = lower value 0.966 | S. cerevisiae deletion strains, locus YLL041C, strain sdh2, stronger effect = lower value 0.967 | S. cerevisiae deletion strains, locus YLR027C, strain aat2, stronger effect = lower value 0.964 | S. cerevisiae deletion strains, locus YLR102C, strain apc9, stronger effect = lower value 1.03 | S. cerevisiae deletion strains, locus YLR113W, strain HOG1, stronger effect = lower value 1.11 | S. cerevisiae deletion strains, locus YLR221C, strain rsa3, stronger effect = lower value 0.911 | S. cerevisiae deletion strains, locus YLR258W, strain gsy2, stronger effect = lower value 0.963 | S. cerevisiae deletion strains, locus YLR262C, strain YPT6 (second series), stronger effect = lower value 0.887 | S. cerevisiae deletion strains, locus YLR262C, strain YPT6, stronger effect = lower value 0.89 | S. cerevisiae deletion strains, locus YLR268W, strain sec22, stronger effect = lower value 0.889 | S. cerevisiae deletion strains, locus YLR320W, strain mms22, stronger effect = lower value 0.9 | S. cerevisiae deletion strains, locus YLR384C, strain iki3, stronger effect = lower value 0.965 | S. cerevisiae deletion strains, locus YML124C, strain tub3, stronger effect = lower value 1 | S. cerevisiae deletion strains, locus YMR078C, strain ctf18, stronger effect = lower value 1.01 | S. cerevisiae deletion strains, locus YMR125W, strain sto1, stronger effect = lower value 1.03 | S. cerevisiae deletion strains, locus YMR129W, stronger effect = lower value 0.98 | S. cerevisiae deletion strains, locus YMR205C, strain PFK2, stronger effect = lower value 0.896 | S. cerevisiae deletion strains, locus YMR223W, strain ubp8, stronger effect = lower value 0.938 | S. cerevisiae deletion strains, locus YMR307W, strain GAS1, stronger effect = lower value 0.67 | S. cerevisiae deletion strains, locus YNL071W, strain lat1, stronger effect = lower value 0.979 | S. cerevisiae deletion strains, locus YNL183C, strain NPR1, stronger effect = lower value 0.988 | S. cerevisiae deletion strains, locus YNL248C, strain rpa49, stronger effect = lower value 0.945 | S. cerevisiae deletion strains, locus YNL250W, strain rad50, stronger effect = lower value 1.06 | S. cerevisiae deletion strains, locus YNL271C, strain bni1, stronger effect = lower value 1.01 | S. cerevisiae deletion strains, locus YNL298W, strain CLA4, stronger effect = lower value 0.998 | S. cerevisiae deletion strains, locus YNL307C, strain MCK1, stronger effect = lower value 1.02 | S. cerevisiae deletion strains, locus YNL322C, strain KRE1 (second series), stronger effect = lower value 0.972 | S. cerevisiae deletion strains, locus YNR049C, strain mso1, stronger effect = lower value 0.979 | S. cerevisiae deletion strains, locus YOL012C, strain htz1 0.316 | S. cerevisiae deletion strains, locus YOR070C, strain gyp1, stronger effect = lower value 0.937 | S. cerevisiae deletion strains, locus YOR083W, strain WHI5, stronger effect = lower value 0.908 | S. cerevisiae deletion strains, locus YOR136W, strain idh2, stronger effect = lower value 1 | S. cerevisiae deletion strains, locus YOR184W, strain ser1, stronger effect = lower value 0.905 | S. cerevisiae deletion strains, locus YOR231W, strain MKK1, stronger effect = lower value 1.05 | S. cerevisiae deletion strains, locus YOR265W, strain rbl2, stronger effect = lower value 0.946 | S. cerevisiae deletion strains, locus YOR316C, strain cot1, stronger effect = lower value 1.02 | S. cerevisiae deletion strains, locus YPL106C, strain sse1, stronger effect = lower value 0.869 | S. cerevisiae deletion strains, locus YPL240C, strain hsp82, stronger effect = lower value 0.961 | S. cerevisiae deletion strains, locus YPL256C, strain CLN2, stronger effect = lower value 1.12 | S. cerevisiae deletion strains, locus YPR119W, strain clb2, stronger effect = lower value 1.03 | S. cerevisiae deletion strains, locus YPR141C, strain kar3, stronger effect = lower value 1.03 | S. cerevisiae deletion strains, locus YPR163C, strain tif3, stronger effect = lower value 0.989 | S. cerevisiae deletion strains, locus YPR167C, strain met16, stronger effect = lower value 0.953
